Data on one sequence can be found in article PMC7862700, “An all-to-all approach to the identification of sequence-specific readers for epigenetic DNA modifications on cytosine”.

Experiment in all cases: DAPPL (digital affinity profiling via proximity ligation, sequencing); 10 mM Tris-HCl pH 7.5, 50 mM NaCl, 1 mM DTT, 4% glycerol, room temperature, 30 min; GST-TFs on glutathione beads, 16-mer random dsDNA library, 0.1% formaldehyde crosslink after washing; high values mean tight binding
For one assay, the target named is T1, FEV (Homo sapiens, UniProt Q99581 1-238).
T1 sequence: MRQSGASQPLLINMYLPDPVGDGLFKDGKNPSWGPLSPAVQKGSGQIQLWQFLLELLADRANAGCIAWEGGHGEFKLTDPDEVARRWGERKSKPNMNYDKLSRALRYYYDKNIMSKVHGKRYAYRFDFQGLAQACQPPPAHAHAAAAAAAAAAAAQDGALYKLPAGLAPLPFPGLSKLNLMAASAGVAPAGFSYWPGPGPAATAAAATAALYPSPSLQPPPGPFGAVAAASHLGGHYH
As to conditions: protein: recombinant; tags: N-terminal GST; dsDNA, one strand shown. In outline:
(§1)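 Human transcription factors carrying a GST fusion were produced in yeast, bound to glutathione beads, tagged with DNA barcodes and pooled together with a tag-only sample. Each pool was held with 200 nmole of a random double-stranded 16-mer DNA library in Tris/NaCl/DTT/glycerol buffer for 30 min at room temperature, then washed, crosslinked in 0.1% formaldehyde, proximity-ligated with BsaI/T4 ligase (1 h, 37 °C), PCR-amplified and sequenced on an Illumina NextSeq500. Binding signal is the read frequency of each hexamer for a given factor divided by its frequency in the tag-only sample.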

The target of a further assay is ETV5 (Homo sapiens, UniProt P41161 1-510). As to conditions: protein: recombinant; tags: N-terminal GST; dsDNA, one strand shown. A digest of the protocol: as §1
Another assay has as its target HSF1 (Homo sapiens, UniProt Q00613 1-529). As to conditions: protein: recombinant; tags: N-terminal GST; chain copies: 3; dsDNA, one strand shown. A digest of the protocol: as §1
Another assay concerns the target T2, SPIC (Homo sapiens, UniProt Q8N5J4 1-248).
T2 sequence: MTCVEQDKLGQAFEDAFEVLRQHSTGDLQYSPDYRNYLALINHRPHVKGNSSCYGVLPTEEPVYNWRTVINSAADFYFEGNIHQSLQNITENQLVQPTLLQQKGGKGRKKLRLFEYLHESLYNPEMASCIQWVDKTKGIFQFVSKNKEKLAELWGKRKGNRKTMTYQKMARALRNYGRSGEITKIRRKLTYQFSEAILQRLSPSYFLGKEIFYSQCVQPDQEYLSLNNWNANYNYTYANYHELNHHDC
As to conditions: protein: recombinant; tags: N-terminal GST; dsDNA, one strand shown. A digest of the protocol:
as §1

For another assay, the target named is ELF4 (Homo sapiens, UniProt Q99607 1-663). As to conditions: protein: recombinant; tags: N-terminal GST; dsDNA, one strand shown. A digest of the protocol: as §1
In the next assay the target is T3, ELK4 (Homo sapiens, UniProt P28324-2 1-405).
T3 sequence: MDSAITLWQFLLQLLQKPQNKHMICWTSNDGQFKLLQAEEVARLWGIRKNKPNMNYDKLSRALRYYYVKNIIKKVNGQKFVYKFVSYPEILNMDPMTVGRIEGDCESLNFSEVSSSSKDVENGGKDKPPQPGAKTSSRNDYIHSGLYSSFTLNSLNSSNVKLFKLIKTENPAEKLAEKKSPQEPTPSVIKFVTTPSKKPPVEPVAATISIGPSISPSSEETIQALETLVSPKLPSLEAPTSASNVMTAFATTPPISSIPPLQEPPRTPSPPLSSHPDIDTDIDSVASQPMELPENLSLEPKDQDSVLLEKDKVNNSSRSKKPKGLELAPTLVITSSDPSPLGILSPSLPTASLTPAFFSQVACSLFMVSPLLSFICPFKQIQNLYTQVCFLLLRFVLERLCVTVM
To be noted: protein: recombinant; tags: N-terminal GST; dsDNA, one strand shown. A digest of the protocol:
as §1

A further assay concerns the target T4, ETV2 (Homo sapiens, UniProt O00321 1-342).
T4 sequence: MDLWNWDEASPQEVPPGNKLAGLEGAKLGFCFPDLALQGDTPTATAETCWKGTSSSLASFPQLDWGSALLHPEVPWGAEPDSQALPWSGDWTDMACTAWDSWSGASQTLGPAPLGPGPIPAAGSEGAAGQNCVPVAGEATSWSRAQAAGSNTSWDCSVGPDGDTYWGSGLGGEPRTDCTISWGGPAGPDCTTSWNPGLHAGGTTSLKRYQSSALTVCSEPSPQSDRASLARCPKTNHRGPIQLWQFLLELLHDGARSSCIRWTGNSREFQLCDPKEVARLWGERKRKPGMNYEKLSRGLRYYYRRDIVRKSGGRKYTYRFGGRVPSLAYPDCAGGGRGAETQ
To be noted: protein: recombinant; tags: N-terminal GST; dsDNA, one strand shown. A digest of the protocol:
as §1

The target in another assay is T5, ELF3 (Homo sapiens, UniProt P78545 1-371).
T5 sequence: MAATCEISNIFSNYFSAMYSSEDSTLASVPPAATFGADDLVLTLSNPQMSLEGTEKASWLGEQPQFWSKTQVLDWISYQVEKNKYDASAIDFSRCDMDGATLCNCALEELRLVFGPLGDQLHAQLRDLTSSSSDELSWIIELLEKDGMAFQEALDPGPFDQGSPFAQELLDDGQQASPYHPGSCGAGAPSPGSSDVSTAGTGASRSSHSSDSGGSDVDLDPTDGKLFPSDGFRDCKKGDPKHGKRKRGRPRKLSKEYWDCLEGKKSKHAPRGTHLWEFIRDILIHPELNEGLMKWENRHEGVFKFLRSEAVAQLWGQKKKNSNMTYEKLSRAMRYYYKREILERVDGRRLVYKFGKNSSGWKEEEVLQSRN
To be noted: protein: recombinant; tags: N-terminal GST; dsDNA, one strand shown. In outline:
as §1

The next assay concerns the target CRX (Homo sapiens, UniProt O43186 1-299). To be noted: protein: recombinant; tags: N-terminal GST; dsDNA, one strand shown. In outline: as §1
The next assay addresses ETV1 (Homo sapiens, UniProt P50549 1-477). As to conditions: protein: recombinant; tags: N-terminal GST; dsDNA, one strand shown. A digest of the protocol: as §1
A further assay concerns the target T6, ERF (Homo sapiens, UniProt P50548 1-548).
T6 sequence: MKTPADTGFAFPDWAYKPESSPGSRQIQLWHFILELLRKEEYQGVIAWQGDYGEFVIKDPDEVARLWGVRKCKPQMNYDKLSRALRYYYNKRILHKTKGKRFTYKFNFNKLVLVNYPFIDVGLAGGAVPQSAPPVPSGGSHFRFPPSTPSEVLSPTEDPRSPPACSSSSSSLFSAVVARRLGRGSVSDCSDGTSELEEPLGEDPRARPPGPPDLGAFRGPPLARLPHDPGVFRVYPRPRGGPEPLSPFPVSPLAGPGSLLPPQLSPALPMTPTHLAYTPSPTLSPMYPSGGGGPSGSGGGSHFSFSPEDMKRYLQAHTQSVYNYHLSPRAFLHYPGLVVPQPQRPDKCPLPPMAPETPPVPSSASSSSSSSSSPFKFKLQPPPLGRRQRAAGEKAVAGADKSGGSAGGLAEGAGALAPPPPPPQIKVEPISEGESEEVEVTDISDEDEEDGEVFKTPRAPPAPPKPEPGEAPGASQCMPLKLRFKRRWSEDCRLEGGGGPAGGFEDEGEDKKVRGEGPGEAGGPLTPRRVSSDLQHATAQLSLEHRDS
To be noted: protein: recombinant; tags: N-terminal GST; dsDNA, one strand shown. In outline: as §1

The next assay addresses T7, ETV3L (Homo sapiens, UniProt Q6ZN32 1-361).
T7 sequence: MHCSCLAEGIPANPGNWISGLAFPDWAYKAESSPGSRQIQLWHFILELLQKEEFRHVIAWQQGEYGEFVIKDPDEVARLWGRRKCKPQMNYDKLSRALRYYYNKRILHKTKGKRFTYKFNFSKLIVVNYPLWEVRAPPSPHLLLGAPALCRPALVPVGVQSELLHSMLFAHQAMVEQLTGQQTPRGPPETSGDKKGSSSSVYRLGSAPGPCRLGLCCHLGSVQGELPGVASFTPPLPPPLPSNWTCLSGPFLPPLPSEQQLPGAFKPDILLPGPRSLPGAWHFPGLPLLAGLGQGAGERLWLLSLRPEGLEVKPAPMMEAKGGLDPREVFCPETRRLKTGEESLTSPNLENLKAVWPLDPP
To be noted: protein: recombinant; tags: N-terminal GST; dsDNA, one strand shown. In outline: as §1

In a further assay the target is T8, ETS2 (Homo sapiens, UniProt P15036 1-469).
T8 sequence: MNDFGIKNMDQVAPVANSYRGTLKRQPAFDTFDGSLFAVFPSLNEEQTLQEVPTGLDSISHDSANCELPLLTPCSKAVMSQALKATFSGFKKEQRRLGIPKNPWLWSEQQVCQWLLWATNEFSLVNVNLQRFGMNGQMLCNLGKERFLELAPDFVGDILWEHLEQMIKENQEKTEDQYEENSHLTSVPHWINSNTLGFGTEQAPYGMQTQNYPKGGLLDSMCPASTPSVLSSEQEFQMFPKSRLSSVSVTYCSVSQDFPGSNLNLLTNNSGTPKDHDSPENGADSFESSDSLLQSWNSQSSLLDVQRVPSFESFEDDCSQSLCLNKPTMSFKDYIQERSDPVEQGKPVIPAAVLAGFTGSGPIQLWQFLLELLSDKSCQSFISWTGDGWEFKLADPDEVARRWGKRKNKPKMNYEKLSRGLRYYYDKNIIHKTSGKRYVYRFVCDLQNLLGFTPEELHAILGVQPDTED
To be noted: protein: recombinant; tags: N-terminal GST; dsDNA, one strand shown. In outline:
as §1

The next assay concerns the target T9, SPDEF (Homo sapiens, UniProt O95238 1-335).
T9 sequence: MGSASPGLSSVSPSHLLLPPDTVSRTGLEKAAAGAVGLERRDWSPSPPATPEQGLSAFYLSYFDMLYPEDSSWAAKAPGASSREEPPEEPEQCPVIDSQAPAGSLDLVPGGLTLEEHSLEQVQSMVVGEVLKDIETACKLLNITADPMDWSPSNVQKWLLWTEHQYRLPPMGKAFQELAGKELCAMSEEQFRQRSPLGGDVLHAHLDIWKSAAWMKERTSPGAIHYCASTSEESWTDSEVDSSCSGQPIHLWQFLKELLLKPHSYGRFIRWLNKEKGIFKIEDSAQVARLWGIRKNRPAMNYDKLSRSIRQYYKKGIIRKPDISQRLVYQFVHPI
As to conditions: protein: recombinant; tags: N-terminal GST; dsDNA, one strand shown. In outline: as §1

In the next assay the target is T10, ETV7 (Homo sapiens, UniProt Q9Y603 1-341).
T10 sequence: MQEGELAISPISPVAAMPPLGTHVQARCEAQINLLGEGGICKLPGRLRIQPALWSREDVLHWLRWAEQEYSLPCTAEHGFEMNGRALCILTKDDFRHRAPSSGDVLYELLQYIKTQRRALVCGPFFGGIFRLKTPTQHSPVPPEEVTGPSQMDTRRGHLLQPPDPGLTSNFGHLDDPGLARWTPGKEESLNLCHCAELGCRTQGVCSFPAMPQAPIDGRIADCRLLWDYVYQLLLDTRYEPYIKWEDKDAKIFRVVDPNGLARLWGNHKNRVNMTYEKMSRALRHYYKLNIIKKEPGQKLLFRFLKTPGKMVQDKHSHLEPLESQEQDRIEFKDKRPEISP
To be noted: protein: recombinant; tags: N-terminal GST; dsDNA, one strand shown. In outline: as §1

The next assay has as its target T11, ELF5 (Homo sapiens, UniProt Q9UKW6-2 1-255).
T11 sequence: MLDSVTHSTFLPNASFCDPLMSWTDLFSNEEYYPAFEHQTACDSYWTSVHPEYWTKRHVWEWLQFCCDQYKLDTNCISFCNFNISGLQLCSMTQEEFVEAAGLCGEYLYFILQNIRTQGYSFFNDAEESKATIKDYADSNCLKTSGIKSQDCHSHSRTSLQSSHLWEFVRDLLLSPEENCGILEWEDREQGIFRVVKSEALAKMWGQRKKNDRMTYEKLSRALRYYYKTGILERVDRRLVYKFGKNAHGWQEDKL
To be noted: protein: recombinant; tags: N-terminal GST; dsDNA, one strand shown. A digest of the protocol: as §1

A further assay concerns the target T12, ETV3 (Homo sapiens, UniProt P41162-2 1-143).
T12 sequence: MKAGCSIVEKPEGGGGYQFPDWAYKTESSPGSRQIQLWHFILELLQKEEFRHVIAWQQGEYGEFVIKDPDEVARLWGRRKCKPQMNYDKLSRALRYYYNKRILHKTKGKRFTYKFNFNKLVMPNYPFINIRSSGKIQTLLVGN
To be noted: protein: recombinant; tags: N-terminal GST; dsDNA, one strand shown. In outline:
as §1

For another assay, the target named is ETV6 (Homo sapiens, UniProt P41212 1-452). To be noted: protein: recombinant; tags: N-terminal GST; dsDNA, one strand shown. A digest of the protocol: as §1
Chain of ETV6 (P41212 whole entry): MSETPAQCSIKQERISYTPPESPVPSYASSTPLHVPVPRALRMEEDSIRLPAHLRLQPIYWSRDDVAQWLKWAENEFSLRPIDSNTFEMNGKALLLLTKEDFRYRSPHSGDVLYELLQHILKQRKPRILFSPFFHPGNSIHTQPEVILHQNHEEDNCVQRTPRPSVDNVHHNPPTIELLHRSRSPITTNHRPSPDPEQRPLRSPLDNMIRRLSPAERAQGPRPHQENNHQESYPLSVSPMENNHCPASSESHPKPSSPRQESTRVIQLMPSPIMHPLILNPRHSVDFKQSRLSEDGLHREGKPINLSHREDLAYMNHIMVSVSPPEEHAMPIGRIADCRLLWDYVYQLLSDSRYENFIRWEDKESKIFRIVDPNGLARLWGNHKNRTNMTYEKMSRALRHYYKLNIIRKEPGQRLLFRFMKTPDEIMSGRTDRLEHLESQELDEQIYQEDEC

Chain of ETV1 (P50549 whole entry): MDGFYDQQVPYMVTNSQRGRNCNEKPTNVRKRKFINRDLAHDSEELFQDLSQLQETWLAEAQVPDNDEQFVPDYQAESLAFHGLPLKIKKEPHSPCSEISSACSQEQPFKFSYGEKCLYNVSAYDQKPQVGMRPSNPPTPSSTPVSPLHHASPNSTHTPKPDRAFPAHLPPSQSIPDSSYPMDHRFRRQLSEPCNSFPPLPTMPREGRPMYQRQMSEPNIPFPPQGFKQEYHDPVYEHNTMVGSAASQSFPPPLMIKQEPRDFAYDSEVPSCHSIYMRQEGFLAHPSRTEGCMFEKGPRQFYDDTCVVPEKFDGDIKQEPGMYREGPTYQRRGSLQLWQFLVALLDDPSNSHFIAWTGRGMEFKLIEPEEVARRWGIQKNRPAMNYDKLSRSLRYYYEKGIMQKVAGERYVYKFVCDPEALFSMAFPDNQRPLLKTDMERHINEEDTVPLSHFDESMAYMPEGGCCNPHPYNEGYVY
Chain of HSF1 (Q00613 whole entry): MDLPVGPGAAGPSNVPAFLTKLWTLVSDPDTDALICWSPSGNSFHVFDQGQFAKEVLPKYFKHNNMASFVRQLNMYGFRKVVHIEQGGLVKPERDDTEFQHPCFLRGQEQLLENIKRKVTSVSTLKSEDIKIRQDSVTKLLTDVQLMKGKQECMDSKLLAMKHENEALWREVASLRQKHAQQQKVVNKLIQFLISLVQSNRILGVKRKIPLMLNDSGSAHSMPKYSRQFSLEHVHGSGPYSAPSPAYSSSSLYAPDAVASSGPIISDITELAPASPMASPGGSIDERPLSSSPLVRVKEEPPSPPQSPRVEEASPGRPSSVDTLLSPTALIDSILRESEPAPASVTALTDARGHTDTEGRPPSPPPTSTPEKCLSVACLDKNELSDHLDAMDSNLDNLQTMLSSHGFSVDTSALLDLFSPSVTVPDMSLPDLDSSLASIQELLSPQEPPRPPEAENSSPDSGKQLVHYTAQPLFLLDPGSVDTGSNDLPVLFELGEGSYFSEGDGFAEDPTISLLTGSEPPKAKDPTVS
Chain of ETV5 (P41161 whole entry): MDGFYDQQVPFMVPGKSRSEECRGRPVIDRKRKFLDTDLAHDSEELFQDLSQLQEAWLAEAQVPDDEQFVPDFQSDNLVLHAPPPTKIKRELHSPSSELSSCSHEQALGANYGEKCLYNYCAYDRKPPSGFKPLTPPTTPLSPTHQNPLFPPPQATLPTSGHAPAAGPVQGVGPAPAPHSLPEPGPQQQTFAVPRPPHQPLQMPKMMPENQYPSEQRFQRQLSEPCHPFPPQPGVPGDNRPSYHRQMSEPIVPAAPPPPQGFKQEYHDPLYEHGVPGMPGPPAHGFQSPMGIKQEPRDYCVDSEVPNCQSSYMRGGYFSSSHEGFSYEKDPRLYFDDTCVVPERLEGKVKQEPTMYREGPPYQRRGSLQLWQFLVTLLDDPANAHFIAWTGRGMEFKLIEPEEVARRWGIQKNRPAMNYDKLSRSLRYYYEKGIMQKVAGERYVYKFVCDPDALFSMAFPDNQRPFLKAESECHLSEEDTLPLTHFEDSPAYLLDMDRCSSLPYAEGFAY
Chain of ELF4 (Q99607 whole entry): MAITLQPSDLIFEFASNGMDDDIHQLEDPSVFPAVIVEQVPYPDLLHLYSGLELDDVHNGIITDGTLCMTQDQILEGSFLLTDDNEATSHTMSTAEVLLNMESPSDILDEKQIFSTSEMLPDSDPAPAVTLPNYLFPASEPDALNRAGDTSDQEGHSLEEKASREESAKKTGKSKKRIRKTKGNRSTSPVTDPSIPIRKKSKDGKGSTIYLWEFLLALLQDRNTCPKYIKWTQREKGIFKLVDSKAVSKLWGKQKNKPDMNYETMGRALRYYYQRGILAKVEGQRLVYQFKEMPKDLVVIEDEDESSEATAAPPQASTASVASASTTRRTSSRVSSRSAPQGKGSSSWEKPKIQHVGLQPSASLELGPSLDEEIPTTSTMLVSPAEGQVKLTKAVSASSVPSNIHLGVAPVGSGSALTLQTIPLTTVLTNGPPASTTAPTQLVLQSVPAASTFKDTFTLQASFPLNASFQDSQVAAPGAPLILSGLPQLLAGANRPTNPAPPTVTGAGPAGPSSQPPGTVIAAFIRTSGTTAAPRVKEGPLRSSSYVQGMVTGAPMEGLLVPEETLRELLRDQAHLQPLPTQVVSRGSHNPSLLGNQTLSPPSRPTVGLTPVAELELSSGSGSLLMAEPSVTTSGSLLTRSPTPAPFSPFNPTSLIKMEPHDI
Chain of CRX (O43186 whole entry): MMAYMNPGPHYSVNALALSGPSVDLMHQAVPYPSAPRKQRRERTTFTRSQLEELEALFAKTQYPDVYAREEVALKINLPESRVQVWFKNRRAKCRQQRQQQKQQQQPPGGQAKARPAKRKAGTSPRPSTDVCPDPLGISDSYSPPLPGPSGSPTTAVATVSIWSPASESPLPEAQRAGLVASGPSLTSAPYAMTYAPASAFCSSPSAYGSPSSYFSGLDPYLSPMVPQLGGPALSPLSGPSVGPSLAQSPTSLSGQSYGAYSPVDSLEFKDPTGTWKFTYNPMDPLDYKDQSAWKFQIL

Regarding CTTAAC, the binding signal with FEV was 1.27 fold enrichment (6-mer frequency, TF over GST control); with ETV5, 1.26 fold enrichment (6-mer frequency, TF over GST control); in the assay with HSF1, 1.72 fold enrichment (6-mer frequency, TF over GST control); in the assay with SPIC it was 1.18 fold enrichment (6-mer frequency, TF over GST control); with ELF4 it was 1.28 fold enrichment (6-mer frequency, TF over GST control); with ELK4, 1.34 fold enrichment (6-mer frequency, TF over GST control). Moreover, the binding signal with ETV2 was 1.25 fold enrichment (6-mer frequency, TF over GST control); with ELF3, 1.36 fold enrichment (6-mer frequency, TF over GST control); with CRX, 2.4 fold enrichment (6-mer frequency, TF over GST control); with ETV1, 1.14 fold enrichment (6-mer frequency, TF over GST control); with ERF, 1.3 fold enrichment (6-mer frequency, TF over GST control); with ETV3L it was 1.22 fold enrichment (6-mer frequency, TF over GST control). The binding signal with ETS2 was 1.3 fold enrichment (6-mer frequency, TF over GST control); in the assay with SPDEF, 1.36 fold enrichment (6-mer frequency, TF over GST control); with ETV7, 1.29 fold enrichment (6-mer frequency, TF over GST control); with ELF5, 1.31 fold enrichment (6-mer frequency, TF over GST control); in the assay with ETV3, 1.3 fold enrichment (6-mer frequency, TF over GST control); in the assay with ETV6, 1.29 fold enrichment (6-mer frequency, TF over GST control).
